These results are taken from PubChem BioAssay.

Molecules are shown by their SMILES. Records with an inconclusive call do not appear. Calls of active or inactive are those of the source.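 Rule for the calls, unless noted: active = differentiation response of at least 50%, scaled between solvent and reference control, from cells with both markers; inactive = the rest.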

A short description of experiment [1]: rapamycin-like changes in RPL19A-GFP expression – cell-based, S. cerevisiae, multiplex flow cytometry, primary screen (AID 1862; in the data active = percent of DMSO control GFP below about 86%;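 note: lower values mimic rapamycin by blocking the RPL19A rise seen in DMSO cells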). Conditions: S. cerevisiae RPL19A-GFP strain, flow cytometry fluorescence, 3 h; at 10 µM; stronger effect = lower value.
The nature of experiment [2]: TOR pathway GLN3 branch reporter MEP2-GFP changes – S. cerevisiae, multiplex flow cytometry, primary screen (AID 1867;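 active = GFP response, as percent of the DMSO control, above the screen-wide mean plus 3 SD, about 139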;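 note: median GFP channel fluorescence of barcode-gated MEP2-GFP cells measured by flow cytometry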). Conditions: S. cerevisiae MEP2-GFP strain, 3 h, at 10 µM, stronger effect = higher value, 100% means same as DMSO wells. In general terms: Flow cytometry measures light scatter and fluorescence of single cells or particles in a stream.
Experiment [3] can be described thus: TOR pathway RTG branch CIT2 reporter changes – S. cerevisiae, GFP fusion, multiplex flow cytometry, primary screen (AID 1870;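 active = percent response above a set limit, the screen-wide mean plus 3 SD, cut at about 130% in these data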;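 note: barcoded CIT2-GFP strain pooled with four other GFP strains with rapamycin as positive control; median GFP fluorescence per well over plate mean of DMSO wells so 100% = DMSO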). Conditions: S. cerevisiae CIT2-GFP expression, 3 h, at 10 µM, stronger effect = higher value.
Experiment [4] can be described thus: TOR pathway LAP4-GFP level changes – S. cerevisiae, multiplex flow cytometry, primary screen (AID 1873;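 active = GFP signal, as percent of the solvent control, above the screen mean plus 3 SD, about 149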). The settings on record: S. cerevisiae LAP4-GFP expression, 3 h, at 10 µM, stronger effect = higher value.
The nature of experiment [5]: reduced mouse 2C T cell binding to pMHC/ICAM-1 vesicles – MLPCN validation set, flow cytometry, LFA-1/ICAM-1 modulator project, pilot screen (AID 2523;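 active = response below a set limit, under 55% cells CD8-positive and vesicle-bound, and CD8 cells' 90th-percentile brightness under 279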;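 for vesicle binding response: mean PE anti-B7-1 fluorescence of CD8+ cells relative to row control; 100% = QL9-loaded vesicles with DMSO vehicle in the same plate row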). Conditions: 2C mouse CD8+ T cells, at 7 µM, stronger effect = lower value; double positive events: measured here: CD8+/vesicle+ event percentage.
Experiment [6] concerns the target Integrin beta-1 (Homo sapiens) + Integrin alpha-4 (Homo sapiens) (UniProt P13612+P05556). Description: alpha4beta1 integrin LIBS antibody binding reduction – U937 cells, HUTS-21 mAb, flow cytometry, validation set, VLA-4 allosteric modulator project, pilot screen (AID 2674;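 active = inhibition above 50%, about 3 SD of the validation set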;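 note: antibody binding induced by the VLA-4 ligand LDV present at three times its Kd; 0% = LDV ligand with antibody and no compound and 100% = antibody without LDV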). The settings on record: HUTS-21 LIBS mAb binding, at 6.7 µM, stronger effect = higher value, binding induced by LDV ligand.

A short description of experiment [7]: calorie-restriction mimetic ROS inhibitors, yeast – validation compound set, pilot screen (AID 2706;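 active = superoxide response below 65% of plate, a cut near 3 SD across the whole screen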;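 note: yeast exposed to compound for one week at 30 degrees C before staining; 100% = mean of all compound wells on the same plate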). Conditions: S. cerevisiae aging, superoxide DHE fluorescence; at 10 µM, stronger effect = lower value.
For experiment [8], the target named is Beta-adrenergic receptor kinase 1 (Homo sapiens) (UniProt P25098). The experiment in a line: GRK2 binders displacing RNA aptamer, biochemical, validation, human GRK2, bead flow cytometry (AID 488806;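 active = aptamer binding inhibition above 30%, about 3 SD of noise from non-fluorescent compounds; inactive = inhibition at or below 30%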). The settings on record: bead-bound GRK2, FAM-aptamer displacement, at 10 µM, stronger effect = higher value.
Sequence of Beta-adrenergic receptor kinase 1 (Homo sapiens) (P25098 whole entry, looked up): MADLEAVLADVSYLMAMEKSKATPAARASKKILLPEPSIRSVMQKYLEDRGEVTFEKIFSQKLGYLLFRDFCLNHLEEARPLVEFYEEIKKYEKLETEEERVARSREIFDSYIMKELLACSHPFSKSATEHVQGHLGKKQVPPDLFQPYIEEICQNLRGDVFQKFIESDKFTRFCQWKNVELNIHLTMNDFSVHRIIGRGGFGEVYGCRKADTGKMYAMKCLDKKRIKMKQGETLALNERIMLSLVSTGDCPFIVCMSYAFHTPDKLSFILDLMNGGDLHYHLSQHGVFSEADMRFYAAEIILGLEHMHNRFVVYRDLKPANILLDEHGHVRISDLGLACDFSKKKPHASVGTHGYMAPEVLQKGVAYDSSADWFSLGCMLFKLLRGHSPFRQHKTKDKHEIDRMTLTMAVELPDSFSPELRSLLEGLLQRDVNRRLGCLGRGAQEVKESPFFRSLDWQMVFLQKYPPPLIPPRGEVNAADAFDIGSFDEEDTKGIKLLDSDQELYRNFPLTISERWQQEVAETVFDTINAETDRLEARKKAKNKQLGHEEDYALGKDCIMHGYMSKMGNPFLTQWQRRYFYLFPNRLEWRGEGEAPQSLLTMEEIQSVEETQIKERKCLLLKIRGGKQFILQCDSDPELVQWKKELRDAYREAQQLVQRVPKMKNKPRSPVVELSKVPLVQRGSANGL
Experiment [9] deals with Beta-2 adrenergic receptor (Homo sapiens) (UniProt P07550). Description: agonist-induced loss of surface beta2AR – cell-based, FAP fluorogen, flow cytometry, validation set, pilot screen (AID 504459;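 active = percent response above 42, roughly 3 SD of non-fluorescent test compounds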;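 note: agonist-driven loss of surface beta2AR via internalization measured by FAP dye flow cytometry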). Conditions: Am2.2-beta2AR cells, at 10 µM, stronger effect = higher value.
Sequence of Beta-2 adrenergic receptor (Homo sapiens) (P07550 whole entry, looked up): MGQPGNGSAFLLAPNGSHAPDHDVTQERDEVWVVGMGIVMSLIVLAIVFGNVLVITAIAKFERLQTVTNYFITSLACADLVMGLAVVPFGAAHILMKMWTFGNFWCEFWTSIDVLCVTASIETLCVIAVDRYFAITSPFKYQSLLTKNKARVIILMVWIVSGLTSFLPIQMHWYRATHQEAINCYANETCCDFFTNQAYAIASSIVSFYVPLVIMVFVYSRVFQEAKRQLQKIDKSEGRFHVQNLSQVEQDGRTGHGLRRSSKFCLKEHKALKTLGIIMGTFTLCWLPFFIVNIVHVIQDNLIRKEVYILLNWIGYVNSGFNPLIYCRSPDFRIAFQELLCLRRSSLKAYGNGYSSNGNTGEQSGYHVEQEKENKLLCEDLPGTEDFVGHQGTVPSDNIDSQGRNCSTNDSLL
Experiment [10] addresses AP-2 complex subunit beta (Homo sapiens) (UniProt P63010). The experiment in a line: beta-arrestin/AP2 interaction blockers – biochemical, validation set, GST-AP2 beads, flow cytometry, pilot screen (AID 504541;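 active = inhibition above 54%, about 3 SD of non-fluorescent compounds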;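 note: AP2 carries R879A mutation and is captured from E. coli lysate; bead-bound FITC arrestin peptide fluorescence measuring arrestin peptide binding to AP2; 0% = DMSO wells and 100% = excess unlabeled arrestin peptide control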). Conditions: FITC arrestin peptide, at 10 µM, stronger effect = higher value, AP2 beta2 appendage fragment, R879A mutant.
Experiment [11] in a line: cytosolic pH regulators acting via V-ATPase – S. cerevisiae, pHLuorin, HTS validation (AID 504600; in the data active = response above about 15%;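 note: plate controls were DMSO for no effect and reference compound for full effect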). Conditions: V-ATPase proton transport, at 10 µM, stronger effect = higher value.
Experiment [12] has as its system anti-desmoglein-3 scFv antibody binding to human DSG3. Description: blockers of pathogenic pemphigus antibody–desmoglein-3 binding – biochemical, validation compound set, bead-based, flow cytometry, pilot screen (AID 588368;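 active = binding below the plate cutoff, the plate median minus 3 SD, with a reading above zero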;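 note: signal is the median channel fluorescence of bead-bound GFP antibody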). Conditions: Protein G beads, DSG3-Fc, scFv-GFP binding, at 10 µM, stronger effect = lower value.
Experiment [13] can be described thus: Nile Red efflux blockade in pump-expressing yeast – validation compound set, multiplex, phenotypic, pilot screen (AID 588506;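 active = efflux inhibition above 0.42, the validation set average plus 4 SD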;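 note: Nile Red retained in cells so higher fluorescence means more efflux inhibition; 0 = negative control wells and 1 = enniatin B 25 µM full block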). Conditions: S. cerevisiae pump-expressing triplex, Nile Red efflux flow cytometry; at 10 µM; stronger effect = higher value; the pumps come from Candida albicans.
Experiment [14] concerns the target ATP-binding cassette sub-family B member 6 (Homo sapiens) (UniProt Q9NP58). The experiment in a line: blockers of ABCB6-driven porphyrin uptake – K562-ABCB6 cells, flow cytometry, validation set, pilot screen (AID 588550;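 active = inhibition above the screen-wide mean plus 3 SD, about 51%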;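 note: 0% = DMSO wells and 100% = benzethonium chloride 70 µM positive control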). The settings on record: K562-ABCB6 porphyrin accumulation, 1 h, at 10 µM, stronger effect = higher value.
Experiment [15] can be described thus: AML differentiation inducers, ER-HoxA9 marrow cells – cell-based, GFP/MAC1 double positive, flow cytometry, validation set, primary screen (AID 588685).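 Note: compound exposure lasts four days before antibody staining and flow analysis; 0% = DMSO wells and 100% = 5 µM fulvestrant positive control.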 Conditions: stronger effect = higher value, normalized: vehicle 0, fulvestrant 100.
Experiment [16] is described as follows: yeast AGP1-GFP level changes, GLN3 branch – cell-based, multiplex flow cytometry, S. cerevisiae, primary screen (AID 1887;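 active = GFP signal above the screen-wide mean plus 3 SD, that is over about 124.5% of the solvent control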;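 note: AGP1-GFP fusion strain of S. cerevisiae within a five-strain barcoded multiplex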). The settings on record: 3 h, at 10 µM, stronger effect = higher value.

Usually inhibition stands for the relative decrease from the control value, in per cent.

Sequence of AP-2 complex subunit beta (Homo sapiens) (P63010 whole entry, looked up, the tested form may be a part, one chain of several): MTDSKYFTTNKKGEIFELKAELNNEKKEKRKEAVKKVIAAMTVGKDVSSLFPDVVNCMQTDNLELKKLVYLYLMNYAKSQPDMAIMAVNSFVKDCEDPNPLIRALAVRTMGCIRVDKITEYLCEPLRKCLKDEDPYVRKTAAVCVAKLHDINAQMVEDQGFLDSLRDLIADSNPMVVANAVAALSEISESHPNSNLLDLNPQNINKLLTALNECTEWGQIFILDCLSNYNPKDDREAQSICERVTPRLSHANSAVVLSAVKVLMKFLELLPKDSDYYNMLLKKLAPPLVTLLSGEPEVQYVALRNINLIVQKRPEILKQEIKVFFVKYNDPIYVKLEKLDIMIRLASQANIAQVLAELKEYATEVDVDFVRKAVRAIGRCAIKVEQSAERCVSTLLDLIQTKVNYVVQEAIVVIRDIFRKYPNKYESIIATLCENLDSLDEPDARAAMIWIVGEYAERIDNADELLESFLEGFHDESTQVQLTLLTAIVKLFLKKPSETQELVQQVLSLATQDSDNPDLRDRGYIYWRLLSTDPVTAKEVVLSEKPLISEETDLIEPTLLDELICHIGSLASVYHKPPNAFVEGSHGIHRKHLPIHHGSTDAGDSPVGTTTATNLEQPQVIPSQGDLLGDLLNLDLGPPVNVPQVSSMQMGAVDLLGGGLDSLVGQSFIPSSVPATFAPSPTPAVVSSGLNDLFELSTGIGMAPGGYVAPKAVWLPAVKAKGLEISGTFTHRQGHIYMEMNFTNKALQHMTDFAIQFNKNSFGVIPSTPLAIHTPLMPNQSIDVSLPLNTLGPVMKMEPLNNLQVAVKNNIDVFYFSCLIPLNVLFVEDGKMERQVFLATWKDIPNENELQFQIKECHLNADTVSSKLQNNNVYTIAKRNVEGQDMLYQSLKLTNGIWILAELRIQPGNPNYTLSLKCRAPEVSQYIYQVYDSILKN
Sequence of Integrin beta-1 (Homo sapiens) + Integrin alpha-4 (Homo sapiens) (P05556 whole entry, looked up): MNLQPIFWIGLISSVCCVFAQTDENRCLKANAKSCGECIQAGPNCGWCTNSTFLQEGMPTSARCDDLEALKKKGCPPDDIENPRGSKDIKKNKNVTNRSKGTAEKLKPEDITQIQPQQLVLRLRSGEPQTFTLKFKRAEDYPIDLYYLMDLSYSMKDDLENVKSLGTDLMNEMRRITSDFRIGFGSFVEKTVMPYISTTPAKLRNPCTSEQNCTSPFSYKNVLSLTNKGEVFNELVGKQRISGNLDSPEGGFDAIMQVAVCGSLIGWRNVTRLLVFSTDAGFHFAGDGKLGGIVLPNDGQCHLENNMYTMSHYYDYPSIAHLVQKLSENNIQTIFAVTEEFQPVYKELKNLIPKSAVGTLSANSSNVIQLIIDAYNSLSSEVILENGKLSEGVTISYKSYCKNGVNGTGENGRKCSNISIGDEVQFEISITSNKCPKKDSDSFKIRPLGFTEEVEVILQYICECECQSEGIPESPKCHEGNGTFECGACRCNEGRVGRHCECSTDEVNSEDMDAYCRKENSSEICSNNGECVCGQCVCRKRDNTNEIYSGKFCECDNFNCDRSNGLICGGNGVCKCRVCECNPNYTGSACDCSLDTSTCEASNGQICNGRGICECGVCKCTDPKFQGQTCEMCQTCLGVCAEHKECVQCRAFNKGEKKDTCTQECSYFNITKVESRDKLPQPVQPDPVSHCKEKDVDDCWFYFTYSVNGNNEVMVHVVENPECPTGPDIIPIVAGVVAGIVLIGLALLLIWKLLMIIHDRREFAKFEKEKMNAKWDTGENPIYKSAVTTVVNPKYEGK
Sequence of Integrin beta-1 (Homo sapiens) + Integrin alpha-4 (Homo sapiens) (P13612 whole entry, looked up): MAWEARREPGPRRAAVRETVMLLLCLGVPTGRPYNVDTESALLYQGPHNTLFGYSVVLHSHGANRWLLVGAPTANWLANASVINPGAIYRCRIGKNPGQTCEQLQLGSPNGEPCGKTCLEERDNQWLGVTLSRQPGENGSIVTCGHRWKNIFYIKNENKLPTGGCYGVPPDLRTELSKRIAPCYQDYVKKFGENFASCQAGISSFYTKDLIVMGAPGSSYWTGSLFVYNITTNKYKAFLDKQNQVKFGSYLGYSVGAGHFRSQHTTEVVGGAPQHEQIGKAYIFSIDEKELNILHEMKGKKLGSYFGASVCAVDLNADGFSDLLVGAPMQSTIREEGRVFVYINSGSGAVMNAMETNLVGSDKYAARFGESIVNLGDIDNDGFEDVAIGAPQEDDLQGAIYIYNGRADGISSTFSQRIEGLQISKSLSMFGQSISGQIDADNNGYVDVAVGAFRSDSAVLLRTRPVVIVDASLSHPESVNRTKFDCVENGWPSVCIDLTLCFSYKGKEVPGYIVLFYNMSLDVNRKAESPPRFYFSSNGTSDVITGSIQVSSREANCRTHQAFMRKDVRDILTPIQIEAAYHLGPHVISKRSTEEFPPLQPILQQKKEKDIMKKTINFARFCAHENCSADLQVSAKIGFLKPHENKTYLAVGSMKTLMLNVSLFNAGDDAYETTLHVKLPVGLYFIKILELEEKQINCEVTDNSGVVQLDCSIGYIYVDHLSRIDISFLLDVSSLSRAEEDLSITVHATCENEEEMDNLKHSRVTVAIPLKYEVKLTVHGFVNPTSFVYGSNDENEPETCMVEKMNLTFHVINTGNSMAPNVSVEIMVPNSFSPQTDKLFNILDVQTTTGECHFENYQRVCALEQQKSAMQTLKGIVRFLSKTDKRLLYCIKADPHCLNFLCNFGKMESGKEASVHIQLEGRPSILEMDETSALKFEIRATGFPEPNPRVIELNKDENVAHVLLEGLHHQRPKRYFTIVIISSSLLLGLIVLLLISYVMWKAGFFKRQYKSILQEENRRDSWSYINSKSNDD
Sequence of ATP-binding cassette sub-family B member 6 (Homo sapiens) (Q9NP58 whole entry, looked up): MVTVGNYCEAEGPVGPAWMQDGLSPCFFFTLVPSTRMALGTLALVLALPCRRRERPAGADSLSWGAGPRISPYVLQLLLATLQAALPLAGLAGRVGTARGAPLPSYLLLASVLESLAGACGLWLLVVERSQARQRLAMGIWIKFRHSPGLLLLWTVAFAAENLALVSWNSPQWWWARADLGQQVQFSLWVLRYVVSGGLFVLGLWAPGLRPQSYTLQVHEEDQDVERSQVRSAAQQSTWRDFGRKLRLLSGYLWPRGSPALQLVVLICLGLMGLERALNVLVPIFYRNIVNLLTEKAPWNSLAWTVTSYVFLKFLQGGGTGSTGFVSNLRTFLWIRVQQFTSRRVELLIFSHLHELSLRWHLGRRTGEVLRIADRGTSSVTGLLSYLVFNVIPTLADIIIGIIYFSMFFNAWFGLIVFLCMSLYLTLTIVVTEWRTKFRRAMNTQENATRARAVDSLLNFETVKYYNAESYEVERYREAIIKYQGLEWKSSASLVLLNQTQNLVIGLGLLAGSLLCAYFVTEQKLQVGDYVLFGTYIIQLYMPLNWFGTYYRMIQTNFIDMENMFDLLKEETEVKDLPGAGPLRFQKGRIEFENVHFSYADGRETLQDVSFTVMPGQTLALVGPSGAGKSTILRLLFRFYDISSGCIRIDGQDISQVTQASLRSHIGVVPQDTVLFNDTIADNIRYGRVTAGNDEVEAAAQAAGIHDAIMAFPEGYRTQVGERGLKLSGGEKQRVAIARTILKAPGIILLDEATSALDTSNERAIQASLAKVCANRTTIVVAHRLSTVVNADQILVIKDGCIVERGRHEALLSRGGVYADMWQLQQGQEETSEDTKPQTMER

Consider `CC1(C)C2CCC1(C)C(OCC[N+](C)(C)CC(=O)OC1CCCCC1)C2` (stereo not given), for which the percent of DMSO control GFP in [1] was 88% (inactive). Besides, the GFP response vs DMSO in [2] is 104% (inactive); in experiment [4], 78.1% (inactive). In addition, in experiment [3], the percent response of DMSO control is 104% (inactive). In [5], this molecule registered a double positive events of 70%. Also, the vesicle binding response in [5] is 196% (inactive). Also, the inhibition was 12.3% (inactive) in experiment [6], -2.94% (inactive) in [10] and 6% (inactive) in experiment [14]. Also, in experiment [7], the superoxide response (% of plate) is 95.2% (inactive). In addition, in experiment [8], the aptamer binding inhibition was -4% (inactive). The response in experiment [9] is -4.15% (inactive); in experiment [11] it was 3.18% (inactive). Moreover, in experiment [12], the binding (% of control) was 109% (inactive). For the same molecule, the efflux inhibition (fraction of control) in [13] was -0.06 (inactive). Also, the differentiation response in experiment [15] is -5.73% (inactive).

For the molecule `CCCCOc1ccc(OCCCN2CCOCC2)cc1`, the percent of DMSO control GFP in [1] was 86.5% (inactive). Further, the GFP response vs DMSO in experiment [2] is 136% (inactive); in experiment [4], 86.9% (inactive). For the same molecule, the percent response of DMSO control in experiment [3] was 104% (inactive). The GFP response, % of DMSO in experiment [16] was 95.9% (inactive). The same molecule came in with a double positive events in experiment [5] of 56%. Besides, the inhibition in experiment [6] was 11.3% (inactive); in experiment [10], -2.38% (inactive); in experiment [14], 11% (inactive). Moreover, in [7], the superoxide response (% of plate) is 112% (inactive). For the same molecule, the aptamer binding inhibition in experiment [8] is 3% (inactive). Besides, the response in experiment [9] was -8.98% (inactive); in experiment [11], 1.62% (inactive). Further, the binding (% of control) in experiment [12] was 106% (inactive). The efflux inhibition (fraction of control) in experiment [13] is -0.06 (inactive). For the same molecule, in experiment [15], the differentiation response was 4.91% (inactive).

As to `C[C@]12CC[C@@H]3c4ccc(OS(=O)(=O)O)cc4CC[C@H]3[C@@H]1CCC2=O`, the percent of DMSO control GFP in [1] is 90.6% (inactive). Moreover, the GFP response vs DMSO in experiment [2] is 120% (inactive); in experiment [4], 79.2% (inactive). Besides, in [3], the percent response of DMSO control is 96.6% (inactive). Also, in [5], the double positive events was 73.4%. Besides, the vesicle binding response in experiment [5] was 292% (inactive). Moreover, the inhibition in experiment [6] was 5.49% (inactive); in experiment [10], -3.24% (inactive); in experiment [14], 11% (inactive). Moreover, in experiment [7], the superoxide response (% of plate) was 95.8% (inactive). In addition, in experiment [8], the aptamer binding inhibition was -3% (inactive). Also, the response is 0.04% (inactive) in experiment [9] and 3.54% (inactive) in experiment [11]. Further, the binding (% of control) in [12] was 104% (inactive). The efflux inhibition (fraction of control) in experiment [13] was -0.24 (inactive). The differentiation response in experiment [15] was 6.55% (inactive).

Regarding `C[N+](C)(C)CCOP(=O)(O)OP(=O)([O-])OC[C@H]1O[C@@H](n2ccc(N)nc2=O)[C@H](O)[C@@H]1O`, the percent of DMSO control GFP in experiment [1] was 101% (inactive). Moreover, the GFP response vs DMSO in [2] is 113% (inactive); in experiment [4], 82% (inactive). Also, the percent response of DMSO control in experiment [3] was 112% (inactive). Also, the GFP response, % of DMSO in experiment [16] is 102% (inactive). This molecule showed a double positive events in [5] of 68.8%. Also, the inhibition was -12.9% (inactive) in experiment [6], -4.05% (inactive) in experiment [10] and 10% (inactive) in experiment [14]. In experiment [7], the superoxide response (% of plate) is 89.1% (inactive). For the same molecule, the aptamer binding inhibition in experiment [8] is 2% (inactive). The values for the response in [9] and in [11] were 3.17% (inactive) and -1.87% (inactive), respectively. The binding (% of control) in experiment [12] was 101% (inactive). Moreover, the efflux inhibition (fraction of control) in [13] is -0.17 (inactive). In [15], the differentiation response was -7.37% (inactive).

In the case of `OC[C@H]1O[C@@H](n2cnc3c(Nc4ccccc4)ncnc32)[C@H](O)[C@@H]1O`, in experiment [1], the percent of DMSO control GFP is 92.4% (inactive). Moreover, the GFP response vs DMSO in experiment [2] was 118% (inactive); in experiment [4] it was 73.2% (inactive). In addition, the percent response of DMSO control in experiment [3] is 112% (inactive). In [5], this molecule registered a double positive events of 62.8%. For the same molecule, in [5], the vesicle binding response is 139% (inactive). For the same molecule, the inhibition is -9.06% (inactive) in [6], -2.59% (inactive) in [10] and 10% (inactive) in experiment [14]. Also, in experiment [7], the superoxide response (% of plate) is 110% (inactive). In addition, the aptamer binding inhibition in experiment [8] is 1% (inactive). The results for the response in experiment [9] and in [11] were -8.38% (inactive) and -0.49% (inactive), respectively. For the same molecule, the binding (% of control) in [12] was 103% (inactive). The efflux inhibition (fraction of control) in experiment [13] is 0.3 (inactive). Moreover, the differentiation response in [15] was 2.46% (inactive).
